Laboratory results from PubChem BioAssay AID687001 (Broad Institute, 2013).
Entries with a potency or affinity are not part of this list. Activity calls are given as the source filed them.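 The calls were made as follows: active = signal-lowering compounds whose fitted half-maximal concentration is at or below twice the top tested dose in every run; inconclusive = runs disagree, flat 30 to 70% inhibition, or poor curve fit; inactive = the rest.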

molecular target: Protein S100-A4 (Homo sapiens) (UniProt P26447); assay: S100A4-myosin IIA binding inhibitor potency, dose response, biochemical, fluorescence polarization, cherry-picked hits (AID 687001); settings: FP, S100A4/TAMRA-myosin IIA peptide binding; series mostly up to 11 µM
Sequence (P26447 whole entry, looked up): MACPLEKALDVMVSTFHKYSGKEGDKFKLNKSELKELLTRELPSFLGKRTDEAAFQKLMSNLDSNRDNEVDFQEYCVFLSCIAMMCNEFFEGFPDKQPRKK

SMILES | outcome
CCCN1[C@H](CO)[C@H](c2ccc(C3=CCCCC3)cc2)[C@@H]1CNS(C)(=O)=O | inactive
Cc1cc(-c2nc(C)c(-c3nnc(SCC(=O)Nc4ccc(Cl)cc4)n3C)s2)no1 | inactive
CCC(=O)N1CCC(C)(C(=O)NCc2ccc(F)cc2)C1 (centres undefined) | inactive
Cc1ccc(NC(=O)CSc2ccc(-c3cccnc3)nn2)cc1 | inactive
NS(=O)(=O)c1ccc(NC(=O)COC(=O)CCCN2C(=O)c3cccc4cccc(c34)C2=O)cc1 | inactive
COc1nnc(-c2ccc(C)c(S(N)(=O)=O)c2)c2ccccc12 | inactive
CCN(CC(=O)Nc1c(F)cccc1F)C(=O)CNC(=O)c1cccs1 | inactive
CC(C)[C@H](NC(=O)N1CCn2c1nc1ccccc12)C(=O)NCc1ccccc1Cl | inactive
C[C@@H]1CN([C@H](C)CO)S(=O)(=O)c2ccc(C#CCN(C)C)cc2O[C@@H]1CN(C)CC1CC1 | inactive
Cc1cc2cc(CNC(=O)c3ccc(S(=O)(=O)N4CCCC4)cc3)ccc2n1C | inactive
N#Cc1cccc(-c2ccc3c(c2)[C@@H]2[C@@H](CCN2C(=O)c2ccncc2)[C@@H](CO)N3)c1 | inactive
Cn1c(-c2ccc(Cl)cc2)cnc1NCc1cc2c(cc1[N+](=O)[O-])OCO2 | inactive
CC(=O)Nc1ccc(NC(=O)C(C)OC(=O)CCCN=C2NS(=O)(=O)c3ccccc32)cc1 (centres undefined) | inactive
C[C@@H]1CN([C@H](C)CO)C(=O)c2cccc(NC(=O)C3CCCCC3)c2O[C@@H]1CN(C)Cc1ccc(Oc2ccccc2)cc1 | inactive
C[C@@H]1CN([C@H](C)CO)C(=O)c2c(c3ccccc3n2C)-c2ccccc2CO[C@H]1CN(C)S(=O)(=O)c1ccccc1 | inactive
COc1ccccc1N1CC(C(=O)Nc2ccc(C)c(S(=O)(=O)N3CCOCC3)c2)CC1=O (centres undefined) | inactive
O=C1SCCC1NC(=O)C(c1ccccc1)c1ccccc1 (centres undefined) | inactive
Cc1sc2nc(SCC(=O)N3CCOCC3)[nH]c(=O)c2c1-c1ccccc1 | inactive
C[C@H]1CN([C@@H](C)CO)C(=O)c2cc(NC(=O)CCC(F)(F)F)ccc2O[C@@H]1CN(C)S(=O)(=O)c1cn(C)cn1 | inactive
Cc1ccc(S(=O)(=O)N[C@H]2C=C[C@@H](CC(=O)NC3CCCCC3)O[C@@H]2CO)cc1 | inactive

SMILES | outcome
COCCCNc1nc2ccccc2nc1NS(=O)(=O)c1cc(Cl)ccc1Cl | inactive
COc1ccc(NC(=O)Nc2cccc3c2O[C@H](CN(C)Cc2ccc4c(c2)OCO4)[C@@H](C)CN([C@@H](C)CO)C3=O)cc1 | inactive
C[C@H](NC(=O)C[C@H]1C[C@@H]2c3cc(NC(=O)CN(C)C)ccc3O[C@@H]2[C@H](CO)O1)c1ccccc1 | inactive
CC1CCN(c2nc3c(c(=O)[nH]c(=O)n3C)n2CC(C)CSc2nnnn2-c2ccccc2)CC1 (centres undefined) | inactive
COC(=O)c1ccc2c(=O)n(CCCCCC(=O)NC3CCCCC3)c(=O)[nH]c2c1 | inactive
O=C(c1cc2c(s1)-c1ccccc1S(=O)(=O)C2)N1CCN(Cc2ccccc2)CC1 | inactive
COCC(=O)Nc1ccc2c(c1)[C@@H]1C[C@@H](CC(=O)N3CCOCC3)O[C@@H](CO)[C@@H]1O2 | inactive
C[C@@H](NC(=O)C[C@H]1C=C[C@@H](NC(=O)C2CCC2)[C@H](CO)O1)c1ccccc1 | inactive
O=C(Nc1ccccc1F)N1CC(=O)N2[C@H](CO)[C@@H](c3ccc(-c4ccccc4)cc3)[C@H]2C1 | inactive
COc1ccccc1S(=O)(=O)N[C@H]1CC[C@H](CC(=O)N2CCN(C)CC2)O[C@@H]1CO | inactive
Cc1ccccc1NC(=O)C1CCN(S(=O)(=O)c2ccc3c(c2)NC(=O)C(C)S3)CC1 (centres undefined) | inactive
CN(C)C(=O)C[C@@H]1C=C[C@H](NC(=O)Nc2cccc(F)c2)[C@@H](CO)O1 | inactive
Cc1noc(C)c1NC(=O)N(C)C[C@H]1OCCCC[C@H](C)Oc2ccc(NS(=O)(=O)c3ccc(F)cc3)cc2C(=O)N([C@H](C)CO)C[C@@H]1C | inactive
COc1ccc(OCC(=O)N2CCN(S(=O)(=O)c3ccc(Cl)s3)CC2)cc1 | inactive
Cc1cc(C(=O)NC2CCCN(Cc3ccc(Cl)cc3)C2)n(C)n1 (centres undefined) | inactive
CC(C)NC(=O)c1ccc(COc2cc(Cl)ccc2Cl)o1 | inactive
O=C(O)COCC(=O)Nc1ccc(-n2nc(C(F)(F)F)cc2-c2cccs2)cc1 | inactive
COCCCNC(=O)C[C@@H]1C[C@@]2(C(=O)OC)CCCCC=C2N(Cc2ccc3c(c2)OCO3)C1=O | inactive
CC(=O)N1CCCCN2[C@H](CO)[C@H](c3ccc(C#Cc4ccccc4F)cc3)[C@@H]2C1 | inactive
